Results published in PubChem BioAssay AID1159580 (chemical genetic matrix, 2015).
In all, about 5,500 compounds went through this assay and about 2,000 (36%) were called active. Roughly 18% stayed inconclusive and do not appear here. Rule as the data show it: active = normalized growth mostly below about 0.91 (no sharp cut-off); inconclusive = no clear call, values can overlap the other calls; inactive = mostly above about 0.92. Some of the results follow.

Assay: chemical genetic growth profiling, strain panel (AID 1159580);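 also: tested at 20 µM; growth read once vehicle control cultures reached saturation at 30 °C; 1 = growth at the plate median or of vehicle wells; lower values mean less growth of the strain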
Conditions: growth OD

Measured: normalized growth

CC12CCCC(O)(C1)C1CC(C)(C)C1CC2 (configuration not stated)
inactive: S. cerevisiae deletion strains, locus YJR066W, strain TOR1, hits give low values 0.95 | S. cerevisiae deletion strains, locus YKL009W, strain mrt4, hits give low values 1.02 | S. cerevisiae deletion strains, locus YKL068W, hits give low values 1.01 | S. cerevisiae deletion strains, locus YKL085W, strain MDH1 (second series), hits give low values 0.998 | S. cerevisiae deletion strains, locus YKL085W, strain MDH1, hits give low values 0.998 | S. cerevisiae deletion strains, locus YKL160W, strain elf1, hits give low values 0.954 | S. cerevisiae deletion strains, locus YKR001C, strain vps1, hits give low values 1.02 | S. cerevisiae deletion strains, locus YKR026C, strain gcn3, hits give low values 0.999 | S. cerevisiae deletion strains, locus YKR091W, strain srl3, hits give low values 0.991 | S. cerevisiae deletion strains, locus YLL001W, strain dnm1, hits give low values 0.925 | S. cerevisiae deletion strains, locus YLL026W, hits give low values 0.982 | S. cerevisiae deletion strains, locus YLL041C, strain sdh2, hits give low values 0.982 | S. cerevisiae deletion strains, locus YLR027C, strain aat2, hits give low values 0.948 | S. cerevisiae deletion strains, locus YLR039C, strain RIC1, hits give low values 0.972 | S. cerevisiae deletion strains, locus YLR058C, strain SHM2, hits give low values 1.01 | S. cerevisiae deletion strains, locus YLR102C, strain apc9, hits give low values 1.01 | S. cerevisiae deletion strains, locus YLR113W, strain HOG1, hits give low values 0.939 | S. cerevisiae deletion strains, locus YLR221C, strain rsa3, hits give low values 0.983 | S. cerevisiae deletion strains, locus YLR258W, strain gsy2, hits give low values 0.961 | S. cerevisiae deletion strains, locus YLR262C, strain YPT6 (second series), hits give low values 0.878 | S. cerevisiae deletion strains, locus YLR262C, strain YPT6, hits give low values 1.01 | S. cerevisiae deletion strains, locus YLR268W, strain sec22, hits give low values 0.992 | S. cerevisiae deletion strains, locus YLR320W, strain mms22, hits give low values 0.937 | S. cerevisiae deletion strains, locus YLR342W, strain FKS1, hits give low values 0.918 | S. cerevisiae deletion strains, locus YLR357W, strain rsc2, hits give low values 0.984 | S. cerevisiae deletion strains, locus YLR370C, strain arc18, hits give low values 0.981 | S. cerevisiae deletion strains, locus YLR371W, strain rom2, hits give low values 1.01 | S. cerevisiae deletion strains, locus YLR384C, strain iki3, hits give low values 1.01 | S. cerevisiae deletion strains, locus YLR418C, strain cdc73, hits give low values 1.1 | S. cerevisiae deletion strains, locus YML016C, strain PPZ1, hits give low values 1.01 | S. cerevisiae deletion strains, locus YML032C, strain rad52, hits give low values 1.02 | S. cerevisiae deletion strains, locus YML120C, strain ndi1, hits give low values 1 | S. cerevisiae deletion strains, locus YML124C, strain tub3, hits give low values 1.01 | S. cerevisiae deletion strains, locus YMR058W, strain fet3, hits give low values 0.985 | S. cerevisiae deletion strains, locus YMR078C, strain ctf18, hits give low values 1.02 | S. cerevisiae deletion strains, locus YMR125W, strain sto1, hits give low values 0.974 | S. cerevisiae deletion strains, locus YMR129W, hits give low values 1.01 | S. cerevisiae deletion strains, locus YMR223W, strain ubp8, hits give low values 1.02 | S. cerevisiae deletion strains, locus YMR231W, strain pep5, hits give low values 0.996 | S. cerevisiae deletion strains, locus YMR263W, strain SAP30, hits give low values 1.01 | S. cerevisiae deletion strains, locus YMR307W, strain GAS1, hits give low values 0.968 | S. cerevisiae deletion strains, locus YNL067W, strain RPL9B, hits give low values 1.02 | S. cerevisiae deletion strains, locus YNL153C, strain GIM3, hits give low values 1.02 | S. cerevisiae deletion strains, locus YNL183C, strain NPR1, hits give low values 0.953 | S. cerevisiae deletion strains, locus YNL209W, strain ssb2, hits give low values 1 | S. cerevisiae deletion strains, locus YNL233W, strain BNI4, hits give low values 1.02 | S. cerevisiae deletion strains, locus YNL248C, strain rpa49, hits give low values 1.01 | S. cerevisiae deletion strains, locus YNL250W, strain rad50, hits give low values 1.04 | S. cerevisiae deletion strains, locus YNL271C, strain bni1, hits give low values 0.998 | S. cerevisiae deletion strains, locus YNL298W, strain CLA4, hits give low values 0.993 | S. cerevisiae deletion strains, locus YNL307C, strain MCK1, hits give low values 1.02 | S. cerevisiae deletion strains, locus YNL322C, strain KRE1 (second series), hits give low values 0.974 | S. cerevisiae deletion strains, locus YNL322C, strain KRE1, hits give low values 1.01 | S. cerevisiae deletion strains, locus YNR049C, strain mso1, hits give low values 1 | S. cerevisiae deletion strains, locus YNR052C, strain pop2, hits give low values 1.03 | S. cerevisiae deletion strains, locus YOL012C, strain htz1 1.39 | S. cerevisiae deletion strains, locus YOL147C, strain pex11, hits give low values 0.997 | S. cerevisiae deletion strains, locus YOR001W, strain rrp6, hits give low values 1.05 | S. cerevisiae deletion strains, locus YOR061W, strain CKA2, hits give low values 1 | S. cerevisiae deletion strains, locus YOR069W, strain VPS5, hits give low values 1.01 | S. cerevisiae deletion strains, locus YOR070C, strain gyp1, hits give low values 0.975 | S. cerevisiae deletion strains, locus YOR080W, strain dia2, hits give low values 1.01 | S. cerevisiae deletion strains, locus YOR083W, strain WHI5, hits give low values 0.956 | S. cerevisiae deletion strains, locus YOR106W, strain vam3, hits give low values 0.986 | S. cerevisiae deletion strains, locus YOR136W, strain idh2, hits give low values 1.01 | S. cerevisiae deletion strains, locus YOR144C, strain elg1, hits give low values 1 | S. cerevisiae deletion strains, locus YOR184W, strain ser1, hits give low values 0.978 | S. cerevisiae deletion strains, locus YOR231W, strain MKK1, hits give low values 0.973 | S. cerevisiae deletion strains, locus YOR265W, strain rbl2, hits give low values 0.999 | S. cerevisiae deletion strains, locus YOR290C, strain snf2, hits give low values 0.954 | S. cerevisiae deletion strains, locus YOR316C, strain cot1, hits give low values 1.01 | S. cerevisiae deletion strains, locus YPL051W, strain arl3, hits give low values 0.939 | S. cerevisiae deletion strains, locus YPL055C, strain LGE1, hits give low values 1.01 | S. cerevisiae deletion strains, locus YPL078C, strain atp4, hits give low values 0.941 | S. cerevisiae deletion strains, locus YPL106C, strain sse1, hits give low values 0.892 | S. cerevisiae deletion strains, locus YPL240C, strain hsp82, hits give low values 0.991 | S. cerevisiae deletion strains, locus YPL241C, strain CIN2, hits give low values 0.999 | S. cerevisiae deletion strains, locus YPL256C, strain CLN2, hits give low values 0.958 | S. cerevisiae deletion strains, locus YPR119W, strain clb2, hits give low values 1.02 | S. cerevisiae deletion strains, locus YPR141C, strain kar3, hits give low values 1 | S. cerevisiae deletion strains, locus YPR163C, strain tif3, hits give low values 1.02 | S. cerevisiae deletion strains, locus YPR167C, strain met16, hits give low values 1.01 | S. cerevisiae deletion strains, strain wtn01, hits give low values 1.01 | S. cerevisiae strains, strain wild type, hits give low values 1.01
active: S. cerevisiae deletion strains, locus YMR205C, strain PFK2, hits give low values 0.861 | S. cerevisiae deletion strains, locus YNL071W, strain lat1, hits give low values 0.859 | S. cerevisiae deletion strains, locus YOR270C, strain vph1, hits give low values 0.709
